# Results published in PubChem BioAssay.
# Calls of active or inactive are those of the source.
# Tests used:
# [1] = tested on: Plasmodium falciparum Sir2 (PF13_0152, Sir2A); assay: Plasmodium falciparum Sir2A binding compounds – biochemical, small-molecule microarray, 635 nm fluorescence, primary screen (AID 1098); conditions: fluorescence 635 nm, higher = more signal;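 also: score merges spot fluorescence intensity with its signal-to-noise ratio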
# [2] = probe aDKK1 binding to arrayed compounds – biochemical, biotinylated probe, 635/667 nm fluorescence, primary screen (AID 1099); conditions: small-molecule microarray, higher = more signal;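 also: score merges 667nm spot fluorescence with signal to noise across triplicate slides; reference of the scale not given here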
# [3] = probe aCHRDL2 binding to arrayed compounds – biochemical, biotinylated probe, 635/667 nm fluorescence, primary screen (AID 1100); conditions: small-molecule microarray, higher = more signal
# [4] = change in splice reporter luminescence, either direction, cell-based, HEK293, spliceosome inhibition project, primary screen (AID 1101); conditions: HEK293 splicing luciferase reporter, 24 h, higher = more signal, called active from +8 up or from −8 down;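 also: HEK293 cells carrying a splicing-competent luciferase reporter gene; test concentration not given here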
# [5] = target: Fibroblast growth factor 10 (Homo sapiens) (UniProt O15520); assay: compounds binding fibroblast growth factor 10 – biochemical, small-molecule microarray, 635 nm fluorescence, primary screen (AID 1102); conditions: FGF10 binding, fluorescence 635 nm, higher = more signal
# Sequence of Fibroblast growth factor 10 (Homo sapiens) (O15520 whole entry, looked up): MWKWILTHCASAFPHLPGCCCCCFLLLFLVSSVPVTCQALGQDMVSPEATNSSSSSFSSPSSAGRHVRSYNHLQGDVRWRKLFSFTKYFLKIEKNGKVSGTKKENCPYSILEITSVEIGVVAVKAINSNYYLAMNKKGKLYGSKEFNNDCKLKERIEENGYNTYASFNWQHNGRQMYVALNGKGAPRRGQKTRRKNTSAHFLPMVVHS
# [6] = tested on: glycogen synthase kinase-3 (GSK3A per assay name; protocol says GSK3B); assay: compounds binding glycogen synthase kinase-3 – biochemical, small-molecule microarray, 635 nm fluorescence, GSK3A, primary screen (AID 1103); conditions: fluorescence 635 nm, higher = more signal; also: the record names both GSK3A and GSK3B
# [7] = target: Epidermal growth factor receptor (Homo sapiens) (UniProt P00533); assay: compounds binding epidermal growth factor receptor – biochemical, small-molecule microarray, 635 nm fluorescence, primary screen (AID 1104); conditions: EGFR binding, higher = more signal;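 also: score merges 667 nm emission intensity with spot signal to noise over triplicate slides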
# Sequence of Epidermal growth factor receptor (Homo sapiens) (P00533 whole entry, looked up): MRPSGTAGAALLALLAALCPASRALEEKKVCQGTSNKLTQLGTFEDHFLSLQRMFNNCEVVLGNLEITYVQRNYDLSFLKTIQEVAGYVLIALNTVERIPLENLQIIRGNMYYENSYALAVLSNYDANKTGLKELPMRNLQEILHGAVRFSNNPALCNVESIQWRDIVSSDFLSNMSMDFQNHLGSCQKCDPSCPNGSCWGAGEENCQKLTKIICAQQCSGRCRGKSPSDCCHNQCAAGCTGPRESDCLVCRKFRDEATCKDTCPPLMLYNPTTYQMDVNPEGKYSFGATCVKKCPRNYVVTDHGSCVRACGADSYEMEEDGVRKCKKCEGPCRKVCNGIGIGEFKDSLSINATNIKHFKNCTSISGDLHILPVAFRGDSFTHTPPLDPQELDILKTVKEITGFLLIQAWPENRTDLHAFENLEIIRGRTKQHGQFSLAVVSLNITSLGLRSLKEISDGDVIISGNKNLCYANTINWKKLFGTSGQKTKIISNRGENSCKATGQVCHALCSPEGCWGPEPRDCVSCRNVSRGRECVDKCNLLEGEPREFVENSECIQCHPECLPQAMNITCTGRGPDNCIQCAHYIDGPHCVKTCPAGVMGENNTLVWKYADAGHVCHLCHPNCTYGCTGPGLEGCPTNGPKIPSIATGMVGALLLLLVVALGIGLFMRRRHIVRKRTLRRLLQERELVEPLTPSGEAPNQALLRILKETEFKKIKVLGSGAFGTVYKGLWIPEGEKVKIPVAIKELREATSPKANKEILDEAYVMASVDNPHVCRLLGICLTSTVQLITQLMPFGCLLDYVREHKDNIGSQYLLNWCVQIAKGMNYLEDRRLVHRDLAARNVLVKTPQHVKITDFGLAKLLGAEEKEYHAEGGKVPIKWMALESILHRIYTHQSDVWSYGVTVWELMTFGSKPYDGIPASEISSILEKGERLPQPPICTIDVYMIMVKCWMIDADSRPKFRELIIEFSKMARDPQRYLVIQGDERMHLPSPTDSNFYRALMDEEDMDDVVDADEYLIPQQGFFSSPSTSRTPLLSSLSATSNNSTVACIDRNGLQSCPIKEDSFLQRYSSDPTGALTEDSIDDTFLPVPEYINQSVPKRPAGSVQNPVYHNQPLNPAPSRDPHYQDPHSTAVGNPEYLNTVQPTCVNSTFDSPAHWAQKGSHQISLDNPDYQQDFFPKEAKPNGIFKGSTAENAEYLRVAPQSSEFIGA
# [8] = target: Follistatin-related protein 3 (Homo sapiens) (UniProt O95633); assay: compounds binding follistatin-related protein 3 – biochemical, small-molecule microarray, 635 nm fluorescence, primary screen (AID 1105); conditions: FSTL3 binding, higher = more signal;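 also: score merges emission near 667 nm and signal to noise per printed spot across three slides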
# Sequence of Follistatin-related protein 3 (Homo sapiens) (O95633 whole entry, looked up): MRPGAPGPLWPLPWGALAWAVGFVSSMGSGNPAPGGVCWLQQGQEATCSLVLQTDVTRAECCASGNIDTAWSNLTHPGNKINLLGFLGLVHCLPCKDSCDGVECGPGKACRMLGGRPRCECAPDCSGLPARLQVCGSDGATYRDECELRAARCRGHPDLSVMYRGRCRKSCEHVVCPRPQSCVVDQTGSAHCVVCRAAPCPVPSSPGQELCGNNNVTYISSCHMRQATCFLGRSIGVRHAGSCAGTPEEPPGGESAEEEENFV
# [9] = target: Dickkopf-related protein 1 (Homo sapiens) (UniProt O94907); assay: small molecules binding DKK1 protein – biochemical, small-molecule microarray, 635 nm fluorescence scan, primary screen (AID 1106); conditions: higher = more signal;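 also: score merges emission near 667 nm with signal to noise over three replicate slides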
# Sequence of Dickkopf-related protein 1 (Homo sapiens) (O94907 whole entry, looked up): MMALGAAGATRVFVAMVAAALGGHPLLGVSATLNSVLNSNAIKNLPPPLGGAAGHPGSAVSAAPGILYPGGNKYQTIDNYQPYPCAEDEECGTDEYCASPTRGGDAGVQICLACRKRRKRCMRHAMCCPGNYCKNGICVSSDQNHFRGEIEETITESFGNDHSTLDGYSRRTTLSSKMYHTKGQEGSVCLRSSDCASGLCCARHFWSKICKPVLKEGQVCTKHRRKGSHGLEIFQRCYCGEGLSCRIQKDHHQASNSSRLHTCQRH
# [10] = tested on: Inhibin beta A chain (activin A); assay: small molecules binding activin A – biochemical, small-molecule microarray, 635 nm fluorescence scan, primary screen (AID 1107); conditions: INHBA, higher = more signal;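 also: mouse activin A protein probed at 4.33 µg/mL on printed slides; score merges bound-protein fluorescence near 667 nm with spot signal-to-noise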
Compound,composite z-score [1],composite z-score [2],composite z-score [3],z-score [4],composite z-score [5],composite z-score [6],composite z-score [7],composite z-score [8],composite z-score [9],composite z-score [10]
CC(C)N1C(=O)[C@@]2(Cc3ccccc31)c1ccccc1C(=O)N(Cc1ccccc1)[C@H]2c1ccc(CO)cc1,0.0154,-1.02,-1.01,0.144 (inactive),0.368,0.241,-0.162,0.245,0.355,0.931
CCOC(=O)C[C@H]1[C@H](OC(=O)c2ccccc2-c2ccccc2)[C@@H](NC(=O)CC(C)C)c2cc(OCCCO)ccc2N1C(=O)c1ccccc1,0.461,-0.28,-0.56,-0.739 (inactive),0.625,0.211,0.405,1.26,0.523,-0.105
O=C1N(Cc2ccccc2)Cc2ccccc2C[C@@]12COC(c1ccc(OCCCO)cc1)=N2,0.631,1.02,1.27,6.28 (inactive),0.334,1.27,-0.622,0.288,0.306,1.4
Cc1ccc(S[C@]2(C(=O)NCc3ccccc3)CC(=O)N(Cc3ccccc3C(F)(F)F)[C@@H]2c2ccc(CO)cc2I)cc1,1.62,0.211,0.831,-0.494 (inactive),-0.557,-0.498,-1.3,-0.793,-0.749,1.07
COC(=O)c1c2oc(c1C(=O)OC)C(=O)N[C@H](Cc1ccccc1)Cn1cc(nn1)C1(CCCCC1)NC(=O)N[C@H](CO)CC2,0.569,-0.177,-0.279,-0.168 (inactive),0.495,-0.528,-0.857,-0.409,-0.2,0.116
C=C[C@@H](CO)NS(=O)(=O)c1ccc(Br)cc1,-1.62,-0.267,-0.0866,-0.774 (inactive),-0.398,-0.986,-0.288,-0.459,-0.0213,0.733
[N-]=[N+]=NCc1ccccc1[C@H]1OC(c2ccc(OCCCO)cc2)=N[C@@]1(CCS(=O)(=O)c1ccccc1)C(=O)NCCN1CCOCC1,1.51,0.667,1.12,-0.757 (inactive),1.38,0.844,0.135,0.698,0.0689,0.914
C=CCNC(=O)[C@H]1[C@@H]2C(=O)O[C@@H](c3ccccc3)[C@@H](c3ccccc3)N2[C@@H](c2ccc(OCCO)cc2)[C@]12C(=O)N(C(=O)OCCOC)c1ccc(C#CCC(C(=O)OC)C(=O)OC)cc12,1.4,0.713,0.997,0.345 (inactive),1.44,1.16,0.524,1.08,0.5,0.768
CCCC[C@@H](O)C1=C(C)Cn2c(=O)n(-c3ccccc3)c(=O)n2[C@H]1CO,-0.0833,-0.526,-0.487,-1 (inactive),0.132,-0.349,0.0431,-0.265,0.0869,0.146
CCN1C(=O)C2CC(=O)C3C(CN(S(=O)(=O)c4ccc(C)cc4)C3c3ccc(C)cc3)C2C1=O (stereo not given),0.959,0.972,0.882,-0.106 (inactive),0.193,0.338,-0.483,-0.167,-0.295,1.15
C=C(CCCC)C(=O)CC[C@@H](OC(C)=O)c1ccc(OCCO)cc1,0.476,-0.276,-0.169,3.03 (inactive),1.48,-0.198,-0.678,0.824,0.268,0.204
CC(C)Cc1ccc(CN2CC[C@@H](NC(=O)c3ccccc3)C2)cc1,0.934,-0.357,0.0383,1.03 (inactive),-0.75,-1.11,-0.381,-0.647,-0.0332,0.631
COc1cc(Cc2cc3c(c(CCc4ccccc4)n2)[Si](C(C)C)(C(C)C)O[C@H]3c2ccccc2)cc(OC)c1OC,1.05,0.0709,0.366,-1.06 (inactive),-0.507,-1.04,-0.4,-0.617,-0.308,0.87
COC(=O)C1=CC(CCCO)=CC(c2ccc(CN3CCCC3)cc2)N(C)C=C1C(=O)OC (stereo not given),1.65,0.629,0.549,0.657 (inactive),0.883,-0.302,-0.138,0.345,-0.36,0.861
C=C(C(=O)CC[C@@H](OC(=O)c1ccccc1-c1ccccc1C(=O)O)c1ccc(CO)o1)C(C)C,1.07,-0.258,-0.532,0.88 (inactive),1.51,0.913,-0.132,0.648,1.12,0.927
CC(=O)NCCCC[C@@H]1NC(=O)[C@H]2C[C@@H](C(=O)NCCCCCN)[C@@H](c3ccc(O)cc3)N2C1=O,0.863,0.316,0.17,0.0809 (inactive),0.544,1.29,0.511,0.777,1.02,0.792
C=CCNC(=O)[C@@H]1[C@H]2C(=O)O[C@H](c3ccccc3)[C@H](c3ccccc3)N2[C@H](c2ccc(O)cc2)[C@@]12C(=O)Nc1ccc(C#CC3=CCCCC3)cc12,1.6,0.582,-0.228,-0.258 (inactive),1.24,0.887,0.494,0.79,0.626,0.406

Compound,composite z-score [1],composite z-score [2],composite z-score [3],z-score [4],composite z-score [5],composite z-score [6],composite z-score [7],composite z-score [8],composite z-score [9],composite z-score [10]
COC(=O)[C@@]1(Cc2ccc(F)cc2)[C@@H]2C(=CC(=O)[C@H]2CC(=O)C(=O)N2CCCC2)CN1C(=O)c1ccccc1,0.9,1.72,0.978,-4.12 (inactive),1.48,0.573,1.36,1.39,0.467,1.19
CC(C)(C)OC(=O)CC[C@]1(C(=O)N2CCOCC2)COC(c2ccc(OCCCO)cc2)=N1,1.45,0.37,0.668,-0.713 (inactive),0.164,-0.668,0.727,-0.87,-1.34,0.309
CCOC(=O)C[C@H]1[C@H](OC(=O)Cc2ccc3c(c2)OCO3)[C@@H](NC(=O)CC(C)C)c2cc(OCCCO)ccc2N1C(=O)c1ccc2ccccc2n1,1.26,0.0956,-0.252,-0.881 (inactive),0.891,0.614,0.255,1.19,0.743,0.242
CC(C)(C)OC(=O)CC[C@@]1(C(N)=O)N=C(c2ccc(OCCCO)cc2)O[C@@H]1c1ccccc1CN=[N+]=[N-],0.469,1.42,1.08,-0.169 (inactive),1.48,1.1,0.0813,0.211,-0.105,0.854
COC(=O)C[C@H]1O[C@]2(C(=O)N(C)c3ccccc32)[C@@H](C)[C@@H]1[Si](C)(C)c1ccccc1,-0.0153,-0.0571,-0.261,-1.25 (inactive),0.988,0.96,0.753,0.837,1.11,-0.399
[N-]=[N+]=Nc1ccccc1C[C@@]1(C(=O)NCc2ccccc2)N=C(c2ccc(OCCCO)cc2)O[C@@H]1c1ccccc1,1.22,0.95,1.03,-0.0448 (inactive),1.14,1.29,0.165,1.06,0.313,0.838
COc1ccc(C#Cc2ccc3c(c2)[C@]2(C(=O)N3)[C@H](c3ccccc3OCCO)N3[C@H](c4ccccc4)[C@H](c4ccccc4)OC(=O)[C@H]3[C@@H]2C(=O)NC[C@H](O)c2ccccc2)cc1,1.3,0.183,-0.0392,-2.01 (inactive),1.33,1.31,0.573,1.34,1.2,-0.0784
C=CCNC(=O)[C@@H]1[C@H]2C(=O)O[C@H](c3ccccc3)[C@H](c3ccccc3)N2[C@H](c2ccc(O)cc2)[C@@]12C(=O)N(C(=O)OCCOC)c1ccc(C#CCC(C(=O)OC)C(=O)OC)cc12,0.533,-0.0333,0.0912,0.942 (inactive),1.17,0.611,0.408,1,0.493,0.273
CC(C)c1ccc(NN2C(C(O)C3=C[C@H]4C[C@@H](C3)C4(C)C)C=CC3C(=O)N(c4ccccc4)C(=O)C32)cc1 (stereo not given in full),0.969,0.886,0.665,-0.0409 (inactive),0.409,0.577,0.366,0.827,0.245,0.829
CC(C)N1C(=O)[C@@]2(Cc3ccccc31)c1ccccc1C(=O)N(Cc1ccccc1C(F)(F)F)[C@H]2c1ccc(CO)cc1,1.73,0.444,-0.756,-0.352 (inactive),0.178,0.366,0.0355,1.39,1.08,0.66
C[C@H]1C2[C@H](Cc3ccccc3)NC(=O)[C@]23C(=O)N[C@@H](Cc2ccccc2)C(=O)N2CCC[C@H]2C(=O)NC/C=C/CC/C=C/C3[C@@H]2O[C@]12C (stereo not given in full),1.26,-0.297,-0.684,0.437 (inactive),1.38,0.769,-0.0947,0.895,0.272,0.87
OCCCc1cc[n+](Cc2cc3c(cc2Br)OCO3)cc1,-0.837,-0.0013,0.706,0.341 (inactive),-0.741,-1.84,-1.15,-0.725,-0.625,0.783
CO[C@H]1O[C@H](CO)[C@@H](OC(=O)Nc2cccc(F)c2)[C@H](OC(=O)c2cc3ccccc3[nH]2)[C@H]1OC(=O)c1cc2ccccc2[nH]1,-0.233,-0.448,-0.154,-1.57 (inactive),0.284,-0.199,-0.213,0.469,0.135,0.0912
COc1ccc(NN2C(C(O)c3ccccc3)C=CC3C(=O)N(C4CCCCC4)C(=O)C32)cc1 (stereo not given),1.25,0.535,0.291,-1.18 (inactive),1.24,1.28,0.122,1.21,0.453,0.786
CC1(C)OB(/C=C\CC(OC(=O)c2ccncc2)c2ccccc2)OC1(C)C (stereo not given),0.398,1.17,1.47,0.639 (inactive),-0.951,-0.131,-1.31,-0.0031,-1.26,1.75
CC[C@H]1C2=C3C(CC[C@H]4C(OCc5ccc(F)cc5C(F)(F)F)OC[C@](C)([C@@H]34)N(C(=O)OC(C)(C)C)C2)C(COC(C)=O)C1COC(C)=O (stereo not given in full),0.386,0.62,0.971,-0.695 (inactive),0.402,0.665,-0.379,0.418,-0.583,0.691
